Results as given in PubChem BioAssay.
Calls of active or inactive are those of the source.

Tests used:
[1] = test system: PRMT1 (protein arginine N-methyltransferase 1); experiment: PRMT1 binders on small-molecule microarrays, primary screen, biochemical, small-molecule microarray, 635 nm fluorescence (AID 1088); details: small-molecule microarray binding, higher = more signal;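 note: binding of Prmt1 protein to compounds spotted on small-molecule microarray slides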
[2] = yeast growth modulation, basal conditions, primary screen, YJM789 clinical isolate, OD600, 24 h (AID 1089);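 note: growth of clinical yeast isolate S. cerevisiae YJM 789 seeded 1000 cells per well; test concentration not given here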; details: S. cerevisiae YJM789 growth, higher = more signal, called active from +8 up or from −8 down
[3] = fission yeast growth modulation, primary screen, strain 972, OD600, 24 h, no modulator (AID 1090);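 note: basal condition with compound alone and no growth modifier present; test concentration not given here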; details: S. pombe 972 growth, higher = more signal, called active from +8 up or from −8 down
[4] = S. cerevisiae growth modulation with rapamycin, primary screen, strain BY4716, OD600, 96 h (AID 1091); details: higher = more signal, called active from +8 up or from −8 down; note: test concentration not given here
[5] = target: Torsin-1A-interacting protein 2 (Homo sapiens) (UniProt Q8NFQ8); experiment: LULL1 binders on small-molecule microarray, primary screen, cell lysate, human LULL1 lysate, 635/667 nm fluorescence (AID 1092); details: hLULL1 lysate binding, 635 nm fluorescence, higher = more signal;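 note: probe is lysate of COS7 cells overexpressing human LULL1; score merges per-feature 667 nm fluorescence with signal-to-noise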
Sequence of Torsin-1A-interacting protein 2 (Homo sapiens) (Q8NFQ8 whole entry, looked up): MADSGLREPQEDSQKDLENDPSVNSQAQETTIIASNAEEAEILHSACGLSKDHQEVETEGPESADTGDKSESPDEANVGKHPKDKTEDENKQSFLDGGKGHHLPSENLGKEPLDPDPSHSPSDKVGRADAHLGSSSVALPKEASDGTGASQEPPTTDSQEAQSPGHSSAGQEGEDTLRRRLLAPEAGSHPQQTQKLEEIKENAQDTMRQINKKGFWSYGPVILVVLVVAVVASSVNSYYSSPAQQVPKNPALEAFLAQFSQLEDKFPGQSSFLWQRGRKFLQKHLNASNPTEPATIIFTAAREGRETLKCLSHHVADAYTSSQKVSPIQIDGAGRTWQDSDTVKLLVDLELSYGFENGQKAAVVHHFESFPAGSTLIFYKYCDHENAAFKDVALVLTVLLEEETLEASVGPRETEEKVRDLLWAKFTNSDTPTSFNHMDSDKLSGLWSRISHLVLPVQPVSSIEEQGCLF

[6] = E. coli growth modulation, two-sided OD650, primary screen, E. coli filamentation project, strain DRC41, 24 h (AID 1093); details: OD650, 24 h, higher = more signal, called active from +8 up or from −8 down;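 note: MC1000 strain lacking acrAB efflux and sulA so SOS filamentation is blocked; test concentration not given here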
[7] = small-molecule microarray binders of probe aLefty2, primary screen, biochemical, biotinylated probe, 635/667 nm fluorescence (AID 1094); details: higher = more signal;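 note: score merges spot fluorescence near 667 nm with spot signal-to-noise ratio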
[8] = test system: Noggin (protein binding on small-molecule microarray); experiment: Noggin binders on small-molecule microarray, primary screen, biochemical, 635/667 nm fluorescence (AID 1095); details: 635 nm fluorescence, higher = more signal;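 note: score merges 667 nm feature fluorescence with signal to noise over triplicate slides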
[9] = target: Neurogenic locus notch homolog protein 3 (Homo sapiens) (UniProt Q9UM47); experiment: NOTCH3 binders on small-molecule microarray, primary screen, biochemical, 635/667 nm fluorescence (AID 1096); details: NOTCH3 binding, 635 nm fluorescence, higher = more signal
Sequence of Neurogenic locus notch homolog protein 3 (Homo sapiens) (Q9UM47 whole entry, looked up): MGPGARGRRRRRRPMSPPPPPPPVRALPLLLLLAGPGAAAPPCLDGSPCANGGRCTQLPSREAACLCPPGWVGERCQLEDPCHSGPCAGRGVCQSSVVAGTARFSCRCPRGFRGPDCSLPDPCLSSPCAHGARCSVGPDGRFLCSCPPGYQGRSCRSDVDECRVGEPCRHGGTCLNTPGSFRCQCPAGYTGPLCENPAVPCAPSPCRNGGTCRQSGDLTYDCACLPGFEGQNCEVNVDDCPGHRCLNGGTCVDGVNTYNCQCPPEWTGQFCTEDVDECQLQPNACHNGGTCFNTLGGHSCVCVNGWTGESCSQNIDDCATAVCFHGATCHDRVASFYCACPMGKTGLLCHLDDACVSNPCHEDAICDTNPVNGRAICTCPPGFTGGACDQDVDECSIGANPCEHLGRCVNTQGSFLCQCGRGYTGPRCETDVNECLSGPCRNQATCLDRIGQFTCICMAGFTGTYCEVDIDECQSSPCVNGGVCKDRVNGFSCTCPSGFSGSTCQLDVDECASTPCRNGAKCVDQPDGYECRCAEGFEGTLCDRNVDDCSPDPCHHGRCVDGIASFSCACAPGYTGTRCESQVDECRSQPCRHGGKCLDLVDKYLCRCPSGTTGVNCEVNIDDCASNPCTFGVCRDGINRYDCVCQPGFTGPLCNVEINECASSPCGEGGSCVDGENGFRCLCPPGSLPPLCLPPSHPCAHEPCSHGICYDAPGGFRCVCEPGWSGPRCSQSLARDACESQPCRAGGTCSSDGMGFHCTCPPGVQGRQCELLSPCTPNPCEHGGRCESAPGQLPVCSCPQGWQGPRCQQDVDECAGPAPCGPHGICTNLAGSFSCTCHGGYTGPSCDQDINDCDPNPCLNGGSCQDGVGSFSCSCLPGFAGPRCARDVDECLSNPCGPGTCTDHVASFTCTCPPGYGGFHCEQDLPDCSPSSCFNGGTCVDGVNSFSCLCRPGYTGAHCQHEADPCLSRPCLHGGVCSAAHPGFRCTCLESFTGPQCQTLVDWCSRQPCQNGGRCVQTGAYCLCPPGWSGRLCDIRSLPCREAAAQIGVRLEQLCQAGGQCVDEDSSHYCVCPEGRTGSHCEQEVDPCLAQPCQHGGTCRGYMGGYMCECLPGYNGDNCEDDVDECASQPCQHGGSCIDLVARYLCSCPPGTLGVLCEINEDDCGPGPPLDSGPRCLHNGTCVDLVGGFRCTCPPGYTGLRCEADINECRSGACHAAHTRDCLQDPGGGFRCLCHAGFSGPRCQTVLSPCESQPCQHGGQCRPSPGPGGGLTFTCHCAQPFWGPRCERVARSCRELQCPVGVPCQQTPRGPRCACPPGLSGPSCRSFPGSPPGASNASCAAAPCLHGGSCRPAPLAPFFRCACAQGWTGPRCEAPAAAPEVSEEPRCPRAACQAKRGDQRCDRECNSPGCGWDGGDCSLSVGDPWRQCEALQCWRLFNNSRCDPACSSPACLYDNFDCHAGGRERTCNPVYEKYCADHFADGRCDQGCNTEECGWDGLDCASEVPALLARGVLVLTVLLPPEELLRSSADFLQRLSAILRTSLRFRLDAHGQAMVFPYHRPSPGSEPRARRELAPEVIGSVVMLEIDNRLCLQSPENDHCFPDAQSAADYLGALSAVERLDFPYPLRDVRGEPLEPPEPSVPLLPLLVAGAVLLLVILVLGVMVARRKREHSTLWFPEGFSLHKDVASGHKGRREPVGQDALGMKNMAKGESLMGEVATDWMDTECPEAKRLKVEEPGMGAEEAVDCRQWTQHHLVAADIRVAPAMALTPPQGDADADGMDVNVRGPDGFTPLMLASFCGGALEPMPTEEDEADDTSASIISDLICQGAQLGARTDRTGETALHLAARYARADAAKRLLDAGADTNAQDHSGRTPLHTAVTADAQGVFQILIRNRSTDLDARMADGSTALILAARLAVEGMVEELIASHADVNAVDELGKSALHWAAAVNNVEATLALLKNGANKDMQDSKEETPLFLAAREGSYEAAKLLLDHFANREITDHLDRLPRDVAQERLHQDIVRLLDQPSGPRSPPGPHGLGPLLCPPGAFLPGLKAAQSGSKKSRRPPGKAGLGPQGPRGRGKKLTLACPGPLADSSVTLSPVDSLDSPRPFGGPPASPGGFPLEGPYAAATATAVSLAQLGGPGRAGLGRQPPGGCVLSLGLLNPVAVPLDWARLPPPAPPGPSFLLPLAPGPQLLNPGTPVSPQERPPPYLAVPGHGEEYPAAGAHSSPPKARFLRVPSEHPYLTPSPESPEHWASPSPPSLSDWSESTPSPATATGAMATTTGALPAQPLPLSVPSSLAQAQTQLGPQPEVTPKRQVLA

[10] = small-molecule microarray binders of probe aEGFR, primary screen, biochemical, biotinylated probe, 635/667 nm fluorescence (AID 1097); details: higher = more signal;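 note: probe is a biotinylated anti-EGFR antibody binding compounds printed on slides; score combines fluorescence near 667 nm and signal to noise of each spot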
[11] = test system: Plasmodium falciparum Sir2 (PF13_0152, Sir2A); experiment: pfSir2 binders on small-molecule microarrays, primary screen, biochemical, small-molecule microarray, 635 nm fluorescence (AID 1098); details: small-molecule microarray binding, fluorescence 635 nm; higher = more signal;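 note: score merges spot fluorescence intensity with its signal-to-noise ratio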
[12] = small-molecule microarray binders of probe aDKK1, primary screen, biochemical, biotinylated probe, 635/667 nm fluorescence (AID 1099); details: higher = more signal;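 note: score merges 667nm spot fluorescence with signal to noise across triplicate slides; reference of the scale not given here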
[13] = small-molecule microarray binders of probe aCHRDL2, primary screen, biochemical, biotinylated probe, 635/667 nm fluorescence (AID 1100); details: higher = more signal
[14] = splicing luciferase reporter signal modulators, primary screen, spliceosome inhibition project, cell-based, HEK293, splice +/- reporter (AID 1101); details: luminescence, 24 h, higher = more signal, called active from +8 up or from −8 down;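 note: HEK293 cells carrying a splicing-competent luciferase reporter gene; test concentration not given here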
[15] = target: Fibroblast growth factor 10 (Homo sapiens) (UniProt O15520); experiment: FGF10 binders on small-molecule microarrays, primary screen, biochemical, small-molecule microarray, 635 nm fluorescence (AID 1102); details: FGF10 binding, fluorescence 635 nm, higher = more signal
Sequence of Fibroblast growth factor 10 (Homo sapiens) (O15520 whole entry, looked up): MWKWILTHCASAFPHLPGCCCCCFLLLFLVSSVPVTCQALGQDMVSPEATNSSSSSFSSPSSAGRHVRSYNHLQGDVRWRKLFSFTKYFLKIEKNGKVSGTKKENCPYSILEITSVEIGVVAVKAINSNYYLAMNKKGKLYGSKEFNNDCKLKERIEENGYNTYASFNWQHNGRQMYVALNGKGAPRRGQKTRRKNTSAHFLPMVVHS

[16] = test system: glycogen synthase kinase-3 (GSK3A per assay name; protocol says GSK3B); experiment: GSK3 binders on small-molecule microarrays, primary screen, biochemical, small-molecule microarray, 635 nm fluorescence, GSK3A (AID 1103); details: small-molecule microarray binding, fluorescence 635 nm; higher = more signal; note: the record names both GSK3A and GSK3B
[17] = target: Epidermal growth factor receptor (Homo sapiens) (UniProt P00533); experiment: EGFR binders on small-molecule microarrays, primary screen, biochemical, small-molecule microarray, 635 nm fluorescence (AID 1104); details: EGFR binding, higher = more signal;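 note: score merges 667 nm emission intensity with spot signal to noise over triplicate slides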
Sequence of Epidermal growth factor receptor (Homo sapiens) (P00533 whole entry, looked up): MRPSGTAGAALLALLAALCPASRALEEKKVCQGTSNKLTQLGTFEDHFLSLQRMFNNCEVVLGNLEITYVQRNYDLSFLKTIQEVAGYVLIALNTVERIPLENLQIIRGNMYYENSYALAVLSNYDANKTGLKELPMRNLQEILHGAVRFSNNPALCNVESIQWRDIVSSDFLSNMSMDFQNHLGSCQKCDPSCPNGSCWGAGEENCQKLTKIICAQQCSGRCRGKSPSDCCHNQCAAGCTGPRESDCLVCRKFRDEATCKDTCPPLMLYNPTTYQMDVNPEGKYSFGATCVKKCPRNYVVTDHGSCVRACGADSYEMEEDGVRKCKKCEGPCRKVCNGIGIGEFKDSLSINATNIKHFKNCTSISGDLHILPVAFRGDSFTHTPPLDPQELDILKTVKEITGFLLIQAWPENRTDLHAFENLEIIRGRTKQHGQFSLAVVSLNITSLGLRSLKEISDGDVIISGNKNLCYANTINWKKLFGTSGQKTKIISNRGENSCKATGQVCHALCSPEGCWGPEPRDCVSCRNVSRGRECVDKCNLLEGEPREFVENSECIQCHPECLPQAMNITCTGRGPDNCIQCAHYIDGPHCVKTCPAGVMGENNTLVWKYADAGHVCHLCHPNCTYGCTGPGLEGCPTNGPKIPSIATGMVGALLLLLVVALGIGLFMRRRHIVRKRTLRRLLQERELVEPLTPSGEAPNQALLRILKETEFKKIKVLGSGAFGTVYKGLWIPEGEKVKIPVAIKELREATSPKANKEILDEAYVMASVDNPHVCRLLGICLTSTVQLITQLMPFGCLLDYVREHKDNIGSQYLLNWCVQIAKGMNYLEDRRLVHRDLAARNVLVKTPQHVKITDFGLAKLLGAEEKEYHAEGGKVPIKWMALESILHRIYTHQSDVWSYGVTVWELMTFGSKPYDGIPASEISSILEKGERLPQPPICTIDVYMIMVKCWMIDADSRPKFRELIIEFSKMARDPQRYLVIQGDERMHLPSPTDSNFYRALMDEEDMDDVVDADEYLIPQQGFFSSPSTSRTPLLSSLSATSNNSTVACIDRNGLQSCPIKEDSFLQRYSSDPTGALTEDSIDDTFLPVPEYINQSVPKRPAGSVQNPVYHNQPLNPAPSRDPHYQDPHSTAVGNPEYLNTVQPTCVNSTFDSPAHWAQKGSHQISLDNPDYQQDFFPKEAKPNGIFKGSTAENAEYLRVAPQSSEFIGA

[18] = target: Follistatin-related protein 3 (Homo sapiens) (UniProt O95633); experiment: FSTL3 binders on small-molecule microarrays, primary screen, biochemical, small-molecule microarray, 635 nm fluorescence (AID 1105); details: FSTL3 binding, higher = more signal;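 note: score merges emission near 667 nm and signal to noise per printed spot across three slides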
Sequence of Follistatin-related protein 3 (Homo sapiens) (O95633 whole entry, looked up): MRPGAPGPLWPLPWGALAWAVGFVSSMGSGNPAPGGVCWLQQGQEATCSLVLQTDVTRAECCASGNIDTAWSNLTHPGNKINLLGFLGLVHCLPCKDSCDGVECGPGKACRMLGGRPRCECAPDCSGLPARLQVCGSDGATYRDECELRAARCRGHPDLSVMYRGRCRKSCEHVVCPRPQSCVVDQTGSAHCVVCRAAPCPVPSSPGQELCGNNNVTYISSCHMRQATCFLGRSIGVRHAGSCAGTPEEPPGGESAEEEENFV

[19] = target: Dickkopf-related protein 1 (Homo sapiens) (UniProt O94907); experiment: DKK1 binders on small-molecule microarrays, primary screen, biochemical, small-molecule microarray, 635 nm fluorescence scan (AID 1106); details: DKK1 binding, higher = more signal;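 note: score merges emission near 667 nm with signal to noise over three replicate slides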
Sequence of Dickkopf-related protein 1 (Homo sapiens) (O94907 whole entry, looked up): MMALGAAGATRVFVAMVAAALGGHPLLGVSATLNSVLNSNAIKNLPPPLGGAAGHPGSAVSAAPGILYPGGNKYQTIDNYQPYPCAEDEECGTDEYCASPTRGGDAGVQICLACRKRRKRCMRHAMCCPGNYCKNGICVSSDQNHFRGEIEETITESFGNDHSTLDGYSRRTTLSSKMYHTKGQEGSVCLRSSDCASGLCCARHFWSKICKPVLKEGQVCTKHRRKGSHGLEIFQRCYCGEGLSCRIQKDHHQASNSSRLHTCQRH

[20] = test system: Inhibin beta A chain (activin A); experiment: INHBA (activin A) binders on microarrays, primary screen, biochemical, small-molecule microarray, 635 nm fluorescence scan (AID 1107); details: small-molecule microarray binding, higher = more signal;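 note: mouse activin A protein probed at 4.33 µg/mL on printed slides; score merges bound-protein fluorescence near 667 nm with spot signal-to-noise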

SMILES	composite z-score [1]	z-score [2]	z-score [3]	z-score [4]	composite z-score [5]	z-score [6]	composite z-score [7]	composite z-score [8]	composite z-score [9]	composite z-score [10]	composite z-score [11]	composite z-score [12]	composite z-score [13]	z-score [14]	composite z-score [15]	composite z-score [16]	composite z-score [17]	composite z-score [18]	composite z-score [19]	composite z-score [20]
CC(C)OC(=O)C1=CCC(c2cccc(Cl)c2)O1 (stereo not given)	0.559	-3.2 (inactive)	-5.63 (inactive)	-1.11 (inactive)	3.3	1.09 (inactive)	-0.245	-0.523	-0.129	-0.306	1.58	-0.306	0.461	-2.49 (inactive)	-1.34	-0.33	-1.71	-0.715	-2.24	-1.41
C[N+](C)(C)CCCC[C@@H]1NC(=O)[C@@H]2C[C@H](C(=O)NCCCCCCNC(=O)CS)[C@H](c3cccc(OCCO)c3)N2C1=O	1.12	-1.33 (inactive)	-0.333 (inactive)	-0.485 (inactive)	1.09	-0.102 (inactive)	-0.21	1.84	-0.0644	-0.233	1.58	-0.209	0.111	-0.451 (inactive)	0.0947	-0.755	-1.01	-0.0324	0.383	0.439
COC(=O)c1c2oc(c1C(=O)OC)C(=O)N[C@H](Cc1ccccc1)Cn1nncc1C1(CCCCC1)NC(=O)N[C@H](CO)CC2	0.702	0.776 (inactive)	0.414 (inactive)	-0.178 (inactive)	1.03	1.17 (inactive)	-0.205	0.311	0.17	-0.115	0.0465	0.026	-0.485	-1.46 (inactive)	0.0778	0.129	0.0246	0.402	0.452	0.006
CC(C)C[C@@H]1NC(=O)[C@@H]2C[C@H](C(=O)NCCCCN(C)C)[C@H](c3ccc(O)cc3)N2C1=O	0.577	-0.145 (inactive)	1.36 (inactive)	-0.367 (inactive)	0.218	-0.0929 (inactive)	0.0566	0.118	-0.531	-0.218	0.791	0.147	0.874	0.619 (inactive)	-1.42	-0.439	-1.29	-0.401	-0.283	-0.134
Cc1ccccc1/C=C/C=O	-1.47	-1.01 (inactive)	-3.42 (inactive)	-0.402 (inactive)	-0.672	0.35 (inactive)	-0.13	-0.13	-1.63	-0.307	0.939	-0.275	0.297	-0.0672 (inactive)	-0.435	-1.09	-0.813	-0.303	-0.243	0.612
Cc1ccc(N2C(=O)c3ccccc3[C@@H](C(=O)NCC(C)C)[C@@H]2c2ccc(CO)cc2)nc1	0.137	0.229 (inactive)	0.0994 (inactive)	-0.456 (inactive)	2.32	0.409 (inactive)	-0.186	-0.479	-1.03	-0.298	1.48	-0.244	0.544	0.337 (inactive)	-0.617	-0.813	-1.26	-1.19	-0.52	0.244
O=c1cccc(-c2cccc3ccccc23)o1	-0.106	-5.22 (inactive)	-13.3 (active)	4.08 (inactive)	0.877	1.48 (inactive)	0.303	-0.364	-0.107	-0.2	1.06	0.849	1.23	0.873 (inactive)	-0.52	-0.274	-1.18	-0.218	-0.951	1.46
C=CC[C@@]1(C(N)=O)N=C(c2ccc(OCCCO)cc2)O[C@@H]1c1ccccc1N=[N+]=[N-]	1.14	-0.545 (inactive)	0.0584 (inactive)	-1.15 (inactive)	2.44	1.4 (inactive)	0.429	0.404	-0.299	0.317	1.61	1.36	1.14	-0.0133 (inactive)	0.63	0.649	0.0347	0.0562	1.16	1.38
COCCCNC(=O)[C@]1(Cc2ccccc2N=[N+]=[N-])N=C(c2ccc(OCCCO)cc2)O[C@@H]1c1ccccc1CN=[N+]=[N-]	1.51	-1.24 (inactive)	-0.365 (inactive)	4.94 (inactive)	3.18	1.01 (inactive)	0.465	0.579	1.09	0.606	1.09	1.2	1.01	-0.4 (inactive)	1.26	0.644	0.504	0.912	0.318	0.928
CN1C(=O)C2C=CC(C(O)C(C)(C)C)N(Nc3ccccc3)C2C1=O (stereo not given)	-0.316	0.392 (inactive)	1 (inactive)	0.949 (inactive)	3.16	-0.971 (inactive)	-0.266	-0.611	-0.784	-0.19	1.24	-0.108	0.211	1.06 (inactive)	-0.0353	-0.0258	-0.639	-0.543	-0.406	0.941
C=CCC(OC(C)=O)[C@@H]1[C@@H](N(Cc2ccc(-c3cccc(C(F)(F)F)c3)o2)C(=O)Cc2ccc(OC)cc2)c2cc(OCCCO)ccc2N1C(=O)Cc1ccc(OC)cc1 (stereo not given in full)	-0.0091	-0.816 (inactive)	-0.566 (inactive)	-0.918 (inactive)	-0.106	1.48 (inactive)	-0.107	-0.239	-0.869	-0.178	0.294	-0.22	0.373	-1.94 (inactive)	-0.593	-1.7	-0.719	-0.391	-0.227	0.925
O[C@@H](Cc1ccccc1)[C@@H](/C=C/c1ccccc1)NCc1ccccc1Br	-0.995	0.0419 (inactive)	-11.4 (active)	-1.54 (inactive)	-0.557	0.908 (inactive)	0.0372	-1.34	-0.707	-0.348	-1.01	0.151	1.16	0.761 (inactive)	-1.98	-1.45	-1.37	-2.06	-1.42	0.52
COc1cc(NN2C(C(O)c3ccccc3)C=CC3C(=O)N(c4ccccc4)C(=O)C32)cc(OC)c1OC (stereo not given)	1.34	0.694 (inactive)	-0.933 (inactive)	0.126 (inactive)	3.5	-0.288 (inactive)	0.17	0.833	1.03	0.016	1.53	0.256	0.862	-0.412 (inactive)	1.28	1.14	0.257	1.47	0.0142	0.706
COc1ccc([Si](C)(C)[C@H]2[C@H](CCO)O[C@@]3(C(=O)N(Cc4ccccc4)c4ccc(N5C(=O)COc6ccccc65)cc43)[C@@H]2C)cc1	-0.171	0.773 (inactive)	-0.494 (inactive)	5.54 (inactive)	1.14	1.45 (inactive)	0.0365	0.177	0.246	-0.126	1.12	0.0649	0.521	-1.56 (inactive)	0.305	-0.965	-0.5	-0.207	-0.214	0.241
C=CCC(OC(C)=O)[C@@H]1[C@@H](N(Cc2cc3ccccc3o2)C(=O)c2ccc(C)cc2)c2cc(OCCCO)ccc2N1C(=O)c1ccc(-c2ccccc2)cc1 (stereo not given in full)	-0.486	-6.89 (inactive)	-1.27 (inactive)	-2.17 (inactive)	0.666	-0.818 (inactive)	0	0.132	-0.217	-0.258	-0.433	-0.228	0.118	-3.23 (inactive)	0.161	-0.291	0.0009	0.363	0.111	1.32
C[C@]1(C(=O)NCC(F)(F)F)c2ccccc2C(=O)N(Cc2cc(F)cc(C(F)(F)F)c2)[C@H]1c1ccc(CO)cc1	1.38	0.49 (inactive)	-0.936 (inactive)	-0.563 (inactive)	2.67	-0.951 (inactive)	0.341	-0.16	-0.255	0.52	1.54	1.64	0.572	-0.633 (inactive)	0.257	-0.12	0.0376	-0.66	-0.609	-0.461
C[N+](C)(C)CCCCNC(=O)[C@H]1C[C@H]2C(=O)N3CCC[C@H]3C(=O)N2[C@H]1c1ccc(O)cc1	1.54	0.0531 (inactive)	0.0211 (inactive)	-1.41 (inactive)	2.14	-0.0773 (inactive)	-0.101	1.85	1.04	0.124	1.48	0.0607	-0.152	0.0339 (inactive)	1.39	0.521	0.967	1.49	1.82	-0.443
COc1ccc([Si](C)(C)[C@H]2[C@H](CC(=O)N3CCC[C@H]3CO)O[C@@]3(C(=O)N(Cc4cccc(N5CCC5=O)c4)c4ccccc43)[C@@H]2C)cc1	1.55	-0.795 (inactive)	0.289 (inactive)	-0.743 (inactive)	2.6	1.24 (inactive)	0.226	1	1.13	0.133	1.11	-0.0732	-0.222	0.566 (inactive)	1.4	1.27	0.993	1.45	0.672	0.728
Cc1ccc(S[C@]2(C(=O)NCCN3CCOCC3)CC(=O)N(C3CCCCC3)[C@@H]2c2ccc(CO)cc2)cc1	1.05	-0.0801 (inactive)	-0.134 (inactive)	-0.942 (inactive)	3.05	-0.114 (inactive)	-0.072	0.218	0.404	-0.111	1.35	-0.0443	0.781	0.114 (inactive)	-0.103	0.606	-0.551	0.181	-0.55	0.602
C=CCC(OC(C)=O)[C@@H]1[C@@H](N(Cc2cc3ccccc3o2)C(=O)c2cccc3ccccc23)c2cc(OCCCO)ccc2N1C(=O)Cc1ccc2ccccc2c1 (stereo not given in full)	0.37	0.263 (inactive)	0.246 (inactive)	0.445 (inactive)	0.797	0.117 (inactive)	-0.0898	-0.233	-0.164	-0.123	0.53	0.224	0.471	-0.904 (inactive)	0.0259	-0.925	-0.221	0.0969	-0.0207	1.02
